From the supplement of paper PMC8371130
Counter-ions that a name gives are not always drawn.

Test system: HL-1
Assay: relative cell viability (CellTiter-Glo) vs DMSO control (% of DMSO control); higher = more viable cells
In short: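 One day after HL-1 mouse atrial cardiomyocytes were plated (1000 cells per well, 384-well plates) with compounds at 40, 200, 1000 or 5000 nM in 0.01% DMSO, they were transferred to a hypoxic workstation at 1% O2. After 48 h there, the cells were reoxygenated for 24 h in a normal incubator, and comparison cells stayed in normoxia throughout the same time. Cell viability was quantified with CellTiter-Glo luminescence and normalised to vehicle-treated control cells.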

[1] = oxygen condition: hypoxia 48 h (1% O2) + reoxygenation 24 h, 40 nM
[2] = oxygen condition: hypoxia 48 h (1% O2) + reoxygenation 24 h, 200 nM
[3] = oxygen condition: hypoxia 48 h (1% O2) + reoxygenation 24 h, 1000 nM
[4] = oxygen condition: hypoxia 48 h (1% O2) + reoxygenation 24 h, 5000 nM
[5] = oxygen condition: normoxia 72 h, 40 nM
[6] = oxygen condition: normoxia 72 h, 200 nM
[7] = oxygen condition: normoxia 72 h, 1000 nM
[8] = oxygen condition: normoxia 72 h, 5000 nM

SMILES	relative cell viability [1]	relative cell viability [2]	relative cell viability [3]	relative cell viability [4]	relative cell viability [5]	relative cell viability [6]	relative cell viability [7]	relative cell viability [8]
CC[C@H]1OC(=O)C[C@@H](O)[C@H](C)[C@@H](O[C@@H]2O[C@H](C)[C@@H](O[C@H]3C[C@@](C)(O)[C@@H](O)[C@H](C)O3)[C@H](N(C)C)[C@H]2O)[C@@H](CC=O)C[C@@H](C)C(=O)/C=C/C(C)=C/[C@@H]1CO[C@@H]1O[C@H](C)[C@@H](O)[C@@H](OC)[C@H]1OC [Tylosin tartrate]	102	108	99.4	99	101	92.6	100	91.8
O=C1CN2Cc3c(ccc(Cl)c3Cl)N=C2N1 [Anagrelide HCl]	97.6	98.7	97.5	108	99.8	100	105	111
CCc1c2c(nc3ccc(OC(=O)N4CCC(N5CCCCC5)CC4)cc13)-c1cc3c(c(=O)n1C2)COC(=O)[C@]3(O)CC [Irinotecan HCl Trihydrate]	89	95.6	64.6	40.2	99	83.5	62.5	40.2
O=C(O)c1cc(=O)c2ccccc2o1 [Chromocarb]	103	105	109	110	111	103	107	115
CCN(CC)CCOC(=O)c1ccc(N)cc1 [Procaine]	100	102	109	108	105	104	105	110
Cc1ccc(C(=O)Nc2ccc(CN3CCN(C)CC3)c(C(F)(F)F)c2)cc1C#Cc1cnc2cccnn12 [Ponatinib]	105	108	113	107	103	103	105	106
CCCC(=O)OCOC(=O)C1=C(C)NC(C)=C(C(=O)OC)C1c1cccc(Cl)c1Cl (configuration not stated) [Cleviprex]	106	90.5	93.1	98	91.9	91.8	96.5	96.4
CC(C)NCC(O)COc1ccc(CCOCC2CC2)cc1 (configuration not stated) [Betaxolol hydrochloride]	107	104	106	79.8	105	106	86.5	69.3
CCN(CC)CCOC(=O)C(c1ccccc1)c1ccccc1 [Adiphenine HCl]	99.1	94.2	102	108	101	97.4	101	110
COCCOC(=O)C1=C(C)NC(C)=C(C(=O)OC/C=C/c2ccccc2)C1c1cccc([N+](=O)[O-])c1 (configuration not stated) [Cilnidipine]	101	105	110	109	107	109	103	110
CC(C)(C#N)c1cc(Cn2cncn2)cc(C(C)(C)C#N)c1 [Anastrozole]	94.2	99.5	57.7	34.5	100	93.2	87.9	22.4
NC(=O)NO [Hydroxyurea]	101	109	109	108	108	103	109	110
C[C@@H](NCCCc1cccc(C(F)(F)F)c1)c1cccc2ccccc12	102	102	105	102	95.2	95.9	109	106
CC1CCc2cc(F)cc3c(=O)c(C(=O)O)cn1c23 (configuration not stated) [Flumequine]	104	98.4	117	108	106	120	104	98.2
Cc1nc2n(c(=O)c1CCN1CCC(c3noc4cc(F)ccc34)CC1)CCCC2 [Risperidone]	104	109	106	113	104	109	104	114
COC(c1ccccc1)(c1ccccc1)[C@H](Oc1nc(C)cc(C)n1)C(=O)O [Ambrisentan]	105	97.3	109	105	95.1	94	102	99.8
NCCc1c[nH]cn1 [Histamine Phosphate]	99.7	101	96.7	108	98.8	101	97.7	109
CCOc1nc2cccc(C(=O)O)c2n1Cc1ccc(-c2ccccc2-c2noc(=O)[nH]2)cc1 [Azilsartan]	104	108	111	115	109	110	114	111
O=C(O)/C=C/c1ccc(Cn2ccnc2)cc1 [Ozagrel]	102	97.4	85.7	29.5	105	107	90	18
NC(=O)c1ncn([C@@H]2O[C@H](CO)[C@@H](O)[C@H]2O)c1N [Acadesine]	90.2	102	102	116	103	103	110	117

SMILES	relative cell viability [1]	relative cell viability [2]	relative cell viability [3]	relative cell viability [4]	relative cell viability [5]	relative cell viability [6]	relative cell viability [7]	relative cell viability [8]
CCOC(=O)C1=C(C)NC(C)=C(C(=O)OC)C1c1cccc([N+](=O)[O-])c1 (configuration not stated) [Nitrendipine]	95.9	106	98.1	107	107	103	104	111
NC[C@H](O)c1ccc(O)c(O)c1 [Noradrenaline bitartrate monohydrate]	105	104	104	111	98.9	99.7	113	109
CCCCCCCN(CC)CCCC(O)c1ccc(NS(C)(=O)=O)cc1 (configuration not stated) [Ibutilide fumarate]	103	95.7	98.8	92.9	98.3	97.9	97.3	97.6
Cc1c(OCC(F)(F)F)ccnc1C[S@@+]([O-])c1nc2ccccc2[nH]1 [Dexlansoprazole]	105	101	107	105	101	97.7	104	91.9
CN[C@@H]1[C@H](O)[C@H](NC)[C@H]2O[C@@]3(O)C(=O)C[C@@H](C)O[C@H]3O[C@@H]2[C@H]1O [Spectinomycin  hydrochloride]	105	102	102	109	107	86.5	101	101
NC(=O)N1c2ccccc2C=Cc2ccccc21 [Carbamazepine]	97.1	103	105	106	103	103	95.1	109
CCC[C@@H]1C[C@@H](C(=O)N[C@@H]([C@H]2O[C@H](SC)[C@H](O)[C@@H](O)[C@H]2O)[C@@H](C)O)N(C)C1 [Lincomycin hydrochloride]	93.1	103	103	103	99	98.3	100	97
CC(O)(P(=O)(O)O)P(=O)(O)O [Etidronate]	95.8	96.9	99.7	109	95.1	96.5	95.9	105
CCC[C@H](N[C@@H](C)C(=O)N1[C@H](C(=O)O)C[C@@H]2CCCC[C@@H]21)C(=O)OCC [Perindopril Erbumine]	110	81	107	115	109	111	111	114
NCCS [Cysteamine HCl]	101	108	109	106	102	102	106	111
NCCCC[C@H](N[C@@H](CCc1ccccc1)C(=O)O)C(=O)N1CCC[C@H]1C(=O)O [Lisinopril]	111	94.9	100	107	101	94.7	107	108
CCCC(CCC)C(=O)O [Divalproex sodium]	98.3	109	102	111	99.9	106	106	118
COC(=O)[C@@H]1CC2=CC(=O)CC[C@]2(C)[C@@]23O[C@@H]2C[C@@]2(C)[C@@H](CC[C@@]24CCC(=O)O4)[C@H]13 [Eplerenone]	102	103	101	103	107	107	108	104
COCCc1ccc(OCC(O)CNC(C)C)cc1 (configuration not stated) [Metoprolol tartrate]	101	98	105	111	77.9	103	103	111
Cc1ncc(CO)c(CO)c1O [Pyridoxine hydrochloride]	102	101	103	109	99.7	100	103	114
NS(=O)(=O)c1cc2c(cc1Cl)NCNS2(=O)=O [Hydrochlorothiazide]	103	106	110	106	110	107	107	115
CN(C)CCN(Cc1cccs1)c1ccccn1 [Methapyrilene HCl]	104	104	104	84.1	109	107	111	111
CC1(C)Cc2c(-c3ccccc3)c(-c3ccc(Cl)cc3)c(CC(=O)O)n2C1 [Licofelone]	97.3	94.8	97.1	105	92.9	96.5	93.5	108
Cc1ccccc1C(=O)Nc1ccc(C(=O)N2CCCC(O)c3cc(Cl)ccc32)c(C)c1 (configuration not stated) [Tolvaptan]	97.3	104	104	110	96.7	104	106	108
